The supplement of paper PMC12532568
Where a name gives a salt, the structure may show the parent alone.

Each compound was assayed on Danio rerio larvae Tg(actc1b:ZsGreen-LC3), 3 dpf (assay: LC3 puncta relative area vs vehicle, without NH4Cl (log2 fold change); higher = more autophagosomes). Conditions: 10 µM; treatment time 16 h; NH4Cl: none.
Protocol: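 Transgenic Tg(actc1b:ZsGreen-map1lc3) zebrafish larvae (2 dpf) were treated for 16 h with Tocris library compounds at 10 µM (n = 12 larvae per compound). Skeletal-muscle LC3 puncta area relative to body area was measured by high-content confocal imaging before and after 4 h of 100 mM NH4Cl (autophagic flux), normalised to vehicle (DMSO), and reported as log2 fold change.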
`COC(=O)C1=C(C)NC(C)=C(C(=O)OCCSc2ccccc2)C1C` (stereo not given) was tested, and the “LC3 puncta (log2)” value was 0.00326. In the case of `NC(=O)CCCCn1ccc(NC(N)=NCC(F)(F)F)n1`, the “LC3 puncta (log2)” value is reported as 0.486. For `N=C(N)SCCc1c[nH]cn1` [Imetit dihydrobromide], the “LC3 puncta (log2)” value was 0.595. For `CC(C)(C)NC[C@H](O)COc1nsnc1N1CCOCC1` [(S)-Timolol maleate], the “LC3 puncta (log2)” value was 0.305. With `CC(=O)N[C@@H](Cc1c[nH]c2ccccc12)C(=O)OCc1cc(C(F)(F)F)cc(C(F)(F)F)c1` the “LC3 puncta (log2)” value was 0.214. With `N[C@H](C(=O)O)c1ccc(C(=O)O)c(O)c1` [(S)-4-Carboxy-3-hydroxyphenylglycine] the “LC3 puncta (log2)” value was -0.331. In the case of `CCOC(=O)C1=C[C@]2(CC)CCCN3CCc4c(n1c1ccccc41)[C@@H]32` [Vinpocetine], the “LC3 puncta (log2)” value is reported as 0.406. `O=C(NCCN1CCCCC1)c1ccc(I)cc1` [N-[2-(Piperidinylamino)ethyl]-4-iodobenzamide] was tested, and the “LC3 puncta (log2)” value was 0.492. For `OCCN(CCO)c1nc(N2CCCCC2)c2nc(N(CCO)CCO)nc(N3CCCCC3)c2n1` [Dipyridamole], the “LC3 puncta (log2)” value was -0.714. With `COc1ccc([C@@H]2Sc3ccccc3N(CCN(C)C)C(=O)[C@@H]2OC(C)=O)cc1` [Diltiazem hydrochloride] the “LC3 puncta (log2)” value was 0.112. For `c1ccc2nc(C3=NCCN3)cnc2c1` [BU 239 hydrochloride], the “LC3 puncta (log2)” value was -0.208. In the case of `CC1=C(/C=C/C(C)=C/C=C/C(C)=C/C(=O)O)C(C)(C)CCC1` [Retinoic acid], the “LC3 puncta (log2)” value is reported as 0.44. `CNC(=O)c1cc2c(cn1)[nH]c1ccccc12` was tested, and the “LC3 puncta (log2)” value was 0.13. With `NS(=O)(=O)c1cc2c(cc1Cl)NC(C1CC3C=CC1C3)NS2(=O)=O` (stereo not given) [Cyclothiazide] the “LC3 puncta (log2)” value was -0.147. `NC(C(=O)O)c1cc(O)cc(O)c1` (racemic) was tested, and the “LC3 puncta (log2)” value was 0.194. `CC(C)NC[C@H](O)COc1cccc2ccccc12` [(S)-(-)-Propranolol hydrochloride] was tested, and the “LC3 puncta (log2)” value was 0.355. In the case of `O=C1CC2(CCCC2)CC(=O)N1CCNCC1COc2ccccc2O1` (stereo not given), the “LC3 puncta (log2)” value is reported as 0.301. For `COC(=O)/C=C/c1cc(O)ccc1O` [Methyl 2,5-dihydroxycinnamate], the “LC3 puncta (log2)” value was 0.0626. For `c1ccc2oc(C3=NCCN3)cc2c1` [2-BFI hydrochloride], the “LC3 puncta (log2)” value was 0.0586. With `CCC1(c2ccccc2)C(=O)NCNC1=O` [Primidone] the “LC3 puncta (log2)” value was 0.333. For `Nc1cc(N2CCCCC2)nc(N)[n+]1[O-]` [Minoxidil], the “LC3 puncta (log2)” value was 0.233. In the case of `CC(C)NCC(O)COc1cccc2ccccc12` (stereo not given) [Propranolol hydrochloride], the “LC3 puncta (log2)” value is reported as 0.0203. `COc1ccccc1N1CCN(CC(O)COc2cccc3ccccc23)CC1` (stereo not given) [Naftopidil dihydrochloride] was tested, and the “LC3 puncta (log2)” value was -0.0568. With `O=S(=O)(c1cccc2c(Cl)cccc12)N1CCCNCC1` [ML 9 hydrochloride] the “LC3 puncta (log2)” value was 0.232. For `CC(C)NC[C@@H](O)COc1cccc2ccccc12` [(R)-(+)-Propranolol hydrochloride], the “LC3 puncta (log2)” value was 0.00434. `CCOC(=O)C1=C(C)NC(C)=C(C(=O)OC)C1c1cccc([N+](=O)[O-])c1` (stereo not given) [Nitrendipine] was tested, and the “LC3 puncta (log2)” value was 0.107. `CCN(CC)CCOc1ccc(Cc2ccccc2)cc1` [DPPE fumarate] was tested, and the “LC3 puncta (log2)” value was 0.714. For `O=C(O)C1=CCNCC1` [Isoguvacine hydrochloride], the “LC3 puncta (log2)” value was 0.169. `Clc1cccc(Nc2nnc(-c3ccccc3)c3ccccc23)c1` was tested, and the “LC3 puncta (log2)” value was 0.29. In the case of `O=S(=O)(c1cccc2cnccc12)N1CCCNCC1` [Fasudil hydrochloride], the “LC3 puncta (log2)” value is reported as 0.598. For `CCCCOc1cc(CC2CNC(=O)N2)ccc1OC` (stereo not given), the “LC3 puncta (log2)” value was -0.122. In the case of `NC(N)=NC(N)=Nc1cccc(Cl)c1` [m-Chlorophenylbiguanide hydrochloride], the “LC3 puncta (log2)” value is reported as 0.136. For `CCCCCCN(CCCCCC)C(=O)Cc1c(-c2ccc(Cl)cc2)[nH]c2ccc(Cl)cc12`, the “LC3 puncta (log2)” value was 0.364. `Nc1nc2ccc(OC(F)(F)F)cc2s1` [Riluzole] was tested, and the “LC3 puncta (log2)” value was 0.289. With `N[C@H]1CCN(O)C1=O` the “LC3 puncta (log2)” value was 0.0498. `NCC(O)(CS(=O)(=O)O)c1ccc(Cl)cc1` (stereo not given) [2-Hydroxysaclofen] was tested, and the “LC3 puncta (log2)” value was 0.46. `Cc1ccc(OCC(O)C(C)NC(C)C)c2c1CCC2` (stereo not given) [ICI 118,551 hydrochloride] was tested, and the “LC3 puncta (log2)” value was -0.0345. With `C=C1C(=O)O[C@H]2[C@H]1CC/C(C)=C/CC[C@@]1(C)O[C@@H]21` [Parthenolide] the “LC3 puncta (log2)” value was 0.0168. In the case of `O=C(O)CC/C=C\C[C@H]1CO[C@@H](c2ccccc2Cl)O[C@H]1c1ccccc1O`, the “LC3 puncta (log2)” value is reported as -0.249. `CC(CCc1ccc(O)cc1)NCCc1ccc(O)c(O)c1` (stereo not given) [Dobutamine hydrochloride] was tested, and the “LC3 puncta (log2)” value was -0.094.
